Screen size: about 340,000 compounds; about 2,100 (0.62%) were called active. These entries were drawn from the full list. Results with a measured potency or affinity are listed apart. A number with no mark means an inactive call.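 Rule for the calls: active = first-screen hits whose inhibition reached a set limit at any dose in the follow-up dose series; inconclusive = inhibition above the set first-screen limit but never retested; inactive = the rest.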

Data on 94 compounds can be found in PubChem BioAssay AID624330 (Southern Research Specialized Biocontainment Screening …, 2012).

The target of the assay is Rac GTPase-activating protein 1 (Homo sapiens) (UniProt Q9H0H5). As to the kind of experiment: MgcRacGAP GTPase-activating activity inhibitors, confirmation, biochemical, ADP Hunter fluorescence, primary and confirmatory (AID 624330).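 Note: fluorescence reports GDP produced by GAP-driven GTP hydrolysis.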 The conditions noted are these: MgcRacGAP-stimulated Rac1 GTP hydrolysis, at 30 µM, hits give high values, GST-tagged Rac1 F28L mutant substrate.
Chain of Rac GTPase-activating protein 1 (Homo sapiens) (Q9H0H5 whole entry, looked up): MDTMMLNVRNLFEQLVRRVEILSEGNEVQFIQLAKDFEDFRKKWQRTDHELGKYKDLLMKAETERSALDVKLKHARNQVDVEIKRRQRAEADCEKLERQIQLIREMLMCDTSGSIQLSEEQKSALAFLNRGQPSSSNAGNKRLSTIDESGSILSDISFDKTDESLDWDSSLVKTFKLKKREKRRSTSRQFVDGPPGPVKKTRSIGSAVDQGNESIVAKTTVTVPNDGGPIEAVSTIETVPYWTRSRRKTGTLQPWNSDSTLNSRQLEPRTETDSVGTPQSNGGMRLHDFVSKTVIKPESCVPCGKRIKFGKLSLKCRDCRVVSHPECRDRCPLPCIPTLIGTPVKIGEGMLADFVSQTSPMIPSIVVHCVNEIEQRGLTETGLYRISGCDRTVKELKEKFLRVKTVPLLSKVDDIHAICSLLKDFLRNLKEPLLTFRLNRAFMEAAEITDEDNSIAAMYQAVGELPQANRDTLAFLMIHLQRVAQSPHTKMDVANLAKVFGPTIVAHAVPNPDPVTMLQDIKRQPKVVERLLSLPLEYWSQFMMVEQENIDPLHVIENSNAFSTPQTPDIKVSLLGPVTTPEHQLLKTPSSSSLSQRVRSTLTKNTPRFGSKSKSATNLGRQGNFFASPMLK
One may read the inhibition as the relative decrease from the control value, in per cent. Consider `CCCOc1cccc(/C=N/NC(=O)c2csc(C)c2C)c1`, for which the inhibition was 4.91%.
For `CCOC(=O)N1CCN(CCc2ccccc2)CC1` the value was 7.1%; for `CC(C)[C@H](NC(=O)c1ccc(Cl)cc1)C(=O)Nc1cccc(S(=O)(=O)N2CCOCC2)c1`, 12.2%.
For `COc1ccc(/C=C2\C(=O)ON=C2c2ccccc2)cc1OC` the value was 16.1%; for `O=C1ON=C(c2ccccc2)/C1=C/c1ccc(O)cc1`, 27.7%.
For `CCOc1cc(/C=C2/C(=O)ON=C2C)cc(Br)c1O` the value was 29.1%.
With `CCOc1cc(/C=C2\C(=O)ON=C2c2ccccc2)ccc1OC`, the inhibition is 24.3%.
For `COc1ccc(/C=C2/C(=O)ON=C2c2ccccc2)cc1OC` the value was 15.4%; for `O=C1ON=C(c2ccccc2)/C1=C/c1ccccc1`, 5.86%.
With `CN(C)c1cccc(NC(=O)CCc2ccccc2)c1`, the inhibition is 2.65%.
For `C[C@H](CO)N1C[C@H](C)[C@H](CN(C)C(=O)CCC(F)(F)F)OCc2cnnn2CCCC1=O` the value was 6.43%; for `C=CCSc1nnc(-c2ccncc2)n1-c1ccc(OCC)cc1`, 6.74%.
For `CC1CCN(S(=O)(=O)c2ccc(C(=O)NCc3cccnc3)cc2)CC1` the value was -0.6%.
In the case of `C/C(CC(=O)Nc1cccc2c1CCCC2)=N\NC(=O)c1ccccc1N` it was 5.83%; in that of `CC(C)(C)CC(=O)Nc1nnc(SCC(=O)NC2CCCC2)s1`, 4.93%.
For the compound `CC(C)OC(=O)c1c(NC(=O)c2cnn3c2NC(c2ccccc2)CC3C(F)(F)F)sc2c1CCCC2` (centres undefined), the inhibition is 10.2%.
For `O=C(Nc1c2c(nc3ccccc13)CCCC2)c1ccccc1Cl` the value was 2.57%; for `CCCCCC(=O)Nc1c2c(nc3ccccc13)CCC2`, 8.1%; for `Cc1ccccc1C(=O)Nc1c2c(nc3ccccc13)CCCC2`, 10.8%.
In the case of `O=C(CCCCCl)Nc1c2c(nc3ccccc13)CCC2` it was 0.44%; in that of `CCN1CCN(c2ccc(NC(=O)c3ccc(OC)c(S(=O)(=O)N4CCCC4)c3)cc2)CC1`, 4.33%.
Take `CC(C)N1CCN(Cc2coc3ccccc3c2=O)CC1CCO` (centres undefined): the inhibition was 10.3%.
In the case of `O=C(CSc1nc(=O)n2ccccc2n1)NCCc1ccccc1` it was 4.62%; in that of `NC(=O)CC(NC(=O)c1cccc(Br)c1)c1ccc(N2CCN(c3ccccn3)CC2)c([N+](=O)[O-])c1` (centres undefined), 5.09%; in that of `COc1ccccc1/C=C/C(=O)c1cc(Br)ccc1OC(=O)c1ccco1`, 8.54%.
For `CC(C)CC(O)(CC(C)C)C(=O)NNc1ccccc1` the value was 11.2%; for `CCOC(=O)c1nc(Nc2ccccc2)c2ccccc2n1`, -2.22%.
In the case of `CCOC(=O)c1nc(Nc2ccc(C)cc2)c2ccccc2n1` it was 4.57%.
Take `CCN(CC(=O)Nc1ccccc1OC)C(=O)COc1ccc(C#N)cc1`: the inhibition was 2.59%.
In the case of `COc1ccccc1CN(C)CC(=O)Nc1ccc(Cl)cc1C(F)(F)F` it was 18.9%.
In the case of `COc1ccc(CN(C)CC(=O)Nc2ccccc2C(F)(F)F)c(OC)c1` it was 24.5%; in that of `COc1ccc(CCN=C(N)NS(=O)(=O)c2ccc(F)cc2)cc1OC`, 7.56%.
For `CCC(=O)NC(=S)Nc1ccc(NC(=O)c2cccnc2)cc1` the value was -1.6%.
Take `Cc1cc2ccccc2n2c(SCC(=O)NCc3cccs3)nnc12`: the inhibition is -2.11%.
For `C[C@H](CO)N1C[C@H](C)[C@@H](CN(C)S(=O)(=O)c2cccc(C#N)c2)OCc2cn(nn2)CCCC1=O` the value was 13.9%; for `NS(=O)(=O)c1ccc(-c2ccc(C=C3C(=O)c4ccccc4C3=O)o2)cc1`, 2.34%.
Regarding `NS(=O)(=O)c1ccc(-c2ccc(/C=C3\C(=O)Nc4cc(Cl)ccc43)o2)cc1`, the inhibition is 6.45%.
For `CSc1ccccc1NC(=O)C1CCCN(S(C)(=O)=O)C1` (centres undefined) the value was -1.03%; for `C=CCNC(=S)Nc1ccc(Cl)cc1`, 3.44%; for `C=CCNC(=S)Nc1cccc(NC(=S)NCC=C)c1`, 6.56%.
In the case of `CCCCn1c(CCNC(=O)c2cccs2)nc2ccccc21` it was -1.35%; in that of `COc1cccc(/C=N/NC(=O)c2ccc(N3CCCC3=O)cc2)c1`, 7.68%.
For `COc1cccc(/C=N/NC(=O)c2cccc(N3CCCC3=O)c2)c1` the value was 4.11%; for `COc1ccc(/C=N/NC(=O)c2ccc(N3CCCC3=O)cc2)cc1`, 7.42%.
For the compound `COc1ccc(O)c(/C=N/NC(=O)c2cccc(N3CCCC3=O)c2)c1`, the inhibition is 3.65%.
For `CCN(CCO)C(=O)CC1C(=O)NCCN1Cc1c(F)cccc1Cl` (centres undefined) the value was 9.19%.
In the case of `CN(Cc1cccc(F)c1)C(=O)CSc1nnc(C2CC2)n1C1CC1` it was 7.8%.
Take `CCOc1cc(C(=O)NCC(C)CN(C)C)cc(OCC)c1OCC` (centres undefined): the inhibition was 1.39%.
In the case of `Cc1ccc(NS(=O)(=O)c2ccc(C)c(NC(=O)c3ccc(S(=O)(=O)N4CCCCCC4)cc3)c2)c(C)c1` it was 11.6%.
For `COc1ccc(CN2CCN(CC(=O)Nc3ccccc3C(=O)NC3CC3)CC2)cc1F` the value was 6.52%; for `CCCN(CCO)Cc1ccc2ccccc2c1`, 3.4%; for `CN(C)C(=O)CCc1ccc2c3c([nH]c2c1)[C@]1(C)[C@@H](C(=O)N2CCCCC2)C[C@H](CC(=O)NCc2cccc(C(F)(F)F)c2)C(=O)N1CC3`, 4.55%.
In the case of `CCOC(=O)CSC1=NC(=O)/C(=C/c2ccc(Br)cc2)S1` it was 19.4%; in that of `CCOC(=O)CSC1=NC(=O)/C(=C/c2ccc(OC)cc2)S1`, 16.1%; in that of `CCN1C[C@@H]2[C@@H]3C(=O)N(Cc4ccccc4)C(=O)[C@@H]3[C@](Cc3ccccc3)(C1=O)N2C(=O)c1ccc(Cl)cc1`, 6.26%.
With `COc1ccc(C(=O)CC(=O)C(=O)Nc2ccc(OC)c(Cl)c2)cc1`, the inhibition is 5.32%.
For `CN(C(=O)CCc1nc(-c2ccccc2F)no1)c1ccccc1` the value was -0.78%.
In the case of `N#CC(C#N)=C1C=CC=CN1/C(=C\c1ccccc1Cl)C(=O)c1ccccc1` it was 17.8%; in that of `N#CC(C#N)=C1C=CC=CN1/C(=C\c1ccco1)C(=O)c1ccccc1`, 16.7%.
For `COc1ccc(C(=O)/C(=C\c2ccco2)N2C=CC=CC2=C(C#N)C#N)cc1` the value was 4.05%; for `N#CC(C#N)=C1C=CC=CN1/C(=C\c1ccco1)C(=O)c1ccc(-c2ccccc2)cc1`, 15.6%.
For the compound `CCCCN(C(=O)c1cc(CN2C(=O)c3ccccc3C2=O)ccc1OC)c1c(N)n(CC(C)C)c(=O)[nH]c1=O`, the inhibition was 3.78%.
For `O=C(Nc1cccc(Cl)c1Cl)C1CCN(c2ncccn2)CC1`, the inhibition is 7.84%.
In the case of `NC(=O)c1ccc(NC(=O)CSC(=O)c2ccccc2)cc1` it was 8.91%; in that of `CCCCc1ccc(NC(=O)C2CCCC2)cc1`, -0.66%.
Consider `CCN(CC)c1ccc(/C=N/NC(=O)Nc2ccccc2)cc1`, for which the inhibition is 28.4%.
`CCN(CC)c1ccc(NC(=S)NC(=O)C2CCC2)cc1`: the inhibition was 18%.
For `CCN(CC)c1ccc(NC(=O)Nc2ccc(C(C)=O)cc2)cc1`, the inhibition was 10.2%.
In the case of `CC(=O)c1cccc(NC(=O)CSC(=O)c2ccccc2)c1` it was 7.67%; in that of `CCOC(=O)C(Cc1ccccc1)C(=O)Nc1cccc(C)c1` (centres undefined), 1.33%; in that of `CCOC(=O)C(Cc1ccccc1)C(=O)Nc1ccc(NC(=O)C(Cc2ccccc2)C(=O)OCC)cc1` (centres undefined), 4.48%.
For `COC(=O)c1cc(OC)c(OC)cc1NC(=O)CCCCCN1C(=O)CCC1=O` the value was 5.93%; for `COc1ccc(CCC(=O)Nc2ccc(Cn3ccnc3)cc2)cc1`, 6.46%; for `Cn1c(CCc2ccccc2)n[nH]c1=S`, 4.25%.
On to `C=CCOCCN(CC)CC`, for which the inhibition is 6.71%.
Consider `CC#CCCCC(=O)Nc1ccccc1C(=O)O`, for which the inhibition is 6.9%.
For `CCCn1c(SCCc2ccccc2)nc2c1c(=O)[nH]c(=O)n2C` the value was -2.73%.
In the case of `CCN(CC)c1ccc(/C=N/NC(=O)c2ccc(Br)o2)cc1` it was 14.9%; in that of `CCOc1ccc(NC(=O)COc2ccc(-n3cnnn3)cc2)cc1`, 6.31%; in that of `COC(=O)Cc1ccc(NC(=O)c2ccc(Br)o2)cc1`, 18.8%.
In the case of `CCOC(=O)c1ccc(NC(=O)COc2ccc(-n3cnnn3)cc2)cc1` it was 11.5%; in that of `COc1cccc(C(=O)NCCS(=O)(=O)N2CCC3(CC2)OCCO3)c1`, 6.03%.
On to `CC(=O)CC(=O)Nc1cccc2c1CCCC2`, for which the inhibition is 5.33%.
In the case of `COC(=O)c1ccc(NCc2cc(O)ccc2O)cc1O` it was 27%; in that of `COC(=O)c1cc(CNC(=O)c2ccc(O)c(Cl)c2)ccc1OC`, 2.78%; in that of `CNS(=O)(=O)c1ccc(C(=O)NCC(=O)NCC2COc3ccccc3O2)cc1` (centres undefined), 3.68%.
For `O=C(Nc1ccccc1N1CCCC1)C1CCN(S(=O)(=O)c2ccccc2)CC1` the value was 2.86%; for `CC(C)OCCCNC(=O)CN1C(=O)/C(=C/c2ccccc2)Sc2ccccc21`, -14.8%.
In the case of `Cc1ccc(-c2cc(C(=O)N(C)Cc3cnn(C)c3C)c3cc(Br)ccc3n2)cc1`, the inhibition is 7.31%.
As to `Cc1ccc(S(=O)(=O)/N=C2\C=C(NS(=O)(=O)c3ccccc3)C(=O)c3ccccc32)cc1`, the inhibition was 2.77%.
Turning to `O=C1C(Cl)=C(Nc2ccc(O)cc2)C(=O)c2ccccc21`, the inhibition is 27.1%.
With `Cc1ccc(S(=O)(=O)Nc2ccc(N=Nc3ccc(O)cc3)cc2)cc1`, the inhibition was 21.7%.
For `O=C1C(O)=C(O)C(=O)c2ccccc21` the value was -6.63%.
Regarding `O[C@H]1C[C@H](c2ccccc2)N(Cc2cccs2)C[C@@H]1n1cc(-c2ccc(F)cc2)nn1`, the inhibition is 7.08%.
